Data published in PubChem BioAssay (NCI).
Values joined by “and” are separate entries in the source; they are usually repeats but may differ in a detail not shown here. Identical values can stand only once. About 79,000 compounds went through this panel and 15% of them were active in at least one assay; those are over-represented in the sample as a whole. More than one record can exist for a structure, and the calls need not agree. Active and inactive are the calls of the source. Rule as the data show it: active = growth inhibition above about 70%; inactive = the rest.

Experiments:
[1] = NCI Yeast Anticancer Drug Screen. Data for the rad52 strain (AID 147);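 also: 0% = growth of vehicle-treated control cultures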; settings: S. cerevisiae rad52 mutant growth inhibition, stronger effect = higher value
Summary of the method: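 Compounds are applied to a genetically defined yeast strain lacking normal DNA damage repair, and inhibition of growth is expressed relative to cultures given vehicle only.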

[2] = NCI Yeast Anticancer Drug Screen. Data for the wt1 strain (AID 149);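 also: 0% = growth of vehicle-treated wt1 cultures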; settings: S. cerevisiae wt1 strain (SPY 50644) growth inhibition, stronger effect = higher value
Summary of the method: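 Vehicle-normalised growth inhibition; strain wt1; compound exposure.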

[3] = NCI Yeast Anticancer Drug Screen. Data for the rad50EPP+ strain (AID 151);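 also: 0% = growth of vehicle-treated control cultures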; settings: S. cerevisiae rad50 mutant strain, stronger effect = higher value
Summary of the method: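 Compounds were applied to the rad50EPP+ yeast strain, which bears a defined DNA repair alteration, and growth inhibition was determined relative to vehicle-treated cultures.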

[4] = NCI Yeast Anticancer Drug Screen. Data for the mgt1 strain (AID 153); settings: S. cerevisiae mgt1 mutant growth inhibition, stronger effect = higher value
Summary of the method: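 Strain: mgt1 yeast, one of a set carrying defined DNA damage repair or cell cycle control alterations. Compound-treated growth compared with vehicle.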

[5] = NCI Yeast Anticancer Drug Screen. Data for the rad50 strain (AID 155);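 also: 0% = growth of vehicle-only cultures of the same strain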; settings: S. cerevisiae rad50 strain growth inhibition, stronger effect = higher value
Summary of the method: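 A DNA repair-deficient yeast mutant serves as the test organism; compound-induced growth inhibition is calculated against vehicle-treated cells.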

[6] = NCI Yeast Anticancer Drug Screen. Data for the mec2-1 strain (AID 157); settings: S. cerevisiae mec2-1 strain, stronger effect = higher value
Summary of the method: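 Strain: mec2-1 (DNA repair/cell cycle alteration). Compound exposure, then growth measured; inhibition expressed relative to vehicle.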

[7] = NCI Yeast Anticancer Drug Screen. Data for the rad14 strain (AID 159);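 also: 0% = growth of vehicle-treated control cultures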; settings: S. cerevisiae rad14 strain growth inhibition, stronger effect = higher value
Summary of the method: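 Vehicle-treated cultures served as the baseline for growth inhibition of a DNA repair-mutant yeast strain exposed to each compound.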

[8] = NCI Yeast Anticancer Drug Screen. Data for the sgs1 mgt1 strain (AID 161);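 also: 0% = growth of cultures given vehicle only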; settings: S. cerevisiae sgs1 mgt1 strain, stronger effect = higher value
Summary of the method: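 Test agents were incubated with a DNA-repair-mutant yeast strain. Growth was then read and compared against vehicle-treated controls.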

[9] = NCI Yeast Anticancer Drug Screen. Data for the CLN2oe strain (AID 163);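 also: 0% = growth of vehicle-only control cultures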; settings: S. cerevisiae CLN2oe strain, stronger effect = higher value
Summary of the method: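 Growth of a genetically modified yeast strain is measured after compound exposure and compared with cultures given vehicle alone.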

[10] = NCI Yeast Anticancer Drug Screen. Data for the cln2 rad14 strain (AID 165);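 also: 0% = growth equal to vehicle treated cultures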; settings: S. cerevisiae cln2 rad14 strain, stronger effect = higher value
Summary of the method: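 Compounds are applied to the cln2 rad14 yeast strain, and growth is then compared with that of vehicle-treated cultures to give inhibition.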

[11] = NCI Yeast Anticancer Drug Screen. Data for the bub3 strain (AID 167); settings: S. cerevisiae bub3 mutant strain, stronger effect = higher value
Summary of the method: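 Inhibition values come from growth of compound-treated mutant yeast normalised to vehicle-treated controls.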

[12] = NCI Yeast Anticancer Drug Screen. Data for the wt2 strain (AID 169);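 also: 0% = growth of vehicle-treated yeast cultures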; settings: S. cerevisiae wt2 strain growth inhibition, stronger effect = higher value
Summary of the method: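 This strain belongs to a panel of yeast strains with defined genetic alterations in DNA damage repair or cell cycle control. Compounds are applied, and growth inhibition is measured against vehicle-treated cultures.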

[13] = NCI Yeast Anticancer Drug Screen. Data for the mlh1 strain (AID 171);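 also: 0% = growth of vehicle-treated control cultures of the same strain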; settings: S. cerevisiae mlh1 strain growth inhibition, stronger effect = higher value
Summary of the method: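 Growth of the mutant yeast strain after compound exposure, expressed as inhibition relative to vehicle-only controls.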

[14] = NCI Yeast Anticancer Drug Screen. Data for the sgs1 strain (AID 173);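 also: 0% = growth of vehicle-only control cultures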; settings: S. cerevisiae sgs1 mutant, stronger effect = higher value
Summary of the method: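 Growth of a yeast strain bearing a defined genetic alteration is measured after compound treatment. Inhibition is expressed relative to vehicle-only controls.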

[15] = NCI Yeast Anticancer Drug Screen. Data for the mlh1 rad18 strain (AID 175); settings: S. cerevisiae mlh1 rad18 strain growth inhibition, stronger effect = higher value
Summary of the method: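 Read-out is yeast growth inhibition, calculated against vehicle-only controls. The compound was applied to a strain engineered with DNA damage repair alterations.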

[16] = NCI Yeast Anticancer Drug Screen. Data for the rad18 strain (AID 177); settings: S. cerevisiae rad18 mutant growth inhibition, stronger effect = higher value
Summary of the method: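 Growth of the mutant yeast strain after compound exposure, normalised to vehicle-only cultures.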

[17] = at 5.0 µM (retest, dose inferred, filed as 0.5)
[18] = at 50.0 µM (retest, dose inferred, filed as 5.0)

Measured: growth inhibition

O=c1[nH]c2ccc(Cl)cc2o1
active: [11]; at 33.0 µM 71% | [11]; [18] 92% and 96% | [11]; at 50.0 µM 87.3% and 92% | [11]; at 100.0 µM 92%
93% (active) and 68% (inactive): [6]; [18]
inactive: [1]; at 1.2 µM -14% | [1]; at 3.7 µM -10% | [1]; at 11.0 µM -11% | [1]; at 33.0 µM -13% | [1]; at 100.0 µM -1% | [2]; at 1.2 µM -30% | [2]; at 3.7 µM -28% | [2]; at 11.0 µM -33% | [2]; at 33.0 µM -32% | [2]; at 100.0 µM -23% | [3]; at 1.2 µM -43% | [3]; at 3.7 µM -42% | [3]; at 11.0 µM -33% | [3]; at 33.0 µM -52% | [3]; at 100.0 µM -64% | [4]; at 1.2 µM -45% | [4]; at 3.7 µM -37% | [4]; at 11.0 µM -28% | [4]; at 33.0 µM -33% | [4]; at 100.0 µM -23% | [5]; at 1.2 µM -31% | [5]; at 3.7 µM -23% | [5]; [17] 47% and 1% | [5]; at 11.0 µM -17% | [5]; at 33.0 µM -19% | [5]; at 50.0 µM 15.6% and 15.7% | [5]; at 100.0 µM -18% | [6]; at 1.2 µM -62% | [6]; at 3.7 µM -70% | [6]; [17] 48% and -3% | [6]; at 11.0 µM -60% | [6]; at 33.0 µM -47% | [6]; at 50.0 µM 3.9% and 2.1% | [6]; at 100.0 µM -53% | [7]; at 1.2 µM -44% | [7]; at 3.7 µM -38% | [7]; at 11.0 µM -28% | [7]; at 33.0 µM -35% | [7]; at 100.0 µM -32% | [8]; [17] 6% and 1% | [8]; [18] 20% and 51% | [8]; at 50.0 µM 15.4% and -2.75% | [9]; at 1.2 µM -25% | [9]; at 3.7 µM -26% | [9]; at 11.0 µM -30% | [9]; at 33.0 µM -34% | [9]; at 100.0 µM -15% | [10]; [17] 46% and 2% | [10]; [18] 53% and 43% | [10]; at 50.0 µM 23.1% and -1.85% | [11]; at 1.2 µM -15% | [11]; at 3.7 µM -1% | [11]; [17] 57% and 20% | [11]; at 11.0 µM 7% | [12]; at 1.2 µM -27% | [12]; at 3.7 µM -27% | [12]; at 11.0 µM -31% | [12]; at 33.0 µM -27% | [12]; at 100.0 µM -6% | [13]; at 1.2 µM -41% | [13]; at 3.7 µM -33% | [13]; at 11.0 µM -56% | [13]; at 33.0 µM -41% | [13]; at 100.0 µM -27% | [14]; at 1.2 µM -36% | [14]; at 3.7 µM -47% | [14]; at 11.0 µM -48% | [14]; at 33.0 µM -34% | [14]; at 100.0 µM -22% | [15]; [17] 52% and 1% | [15]; at 50.0 µM 24.9% and -2.65% | [16]; at 1.2 µM -39% | [16]; at 3.7 µM -34% | [16]; at 11.0 µM -46% | [16]; at 33.0 µM -38% | [16]; at 100.0 µM -21%
98% (active) and 64% (inactive): [5]; [18]
92% (active) and 32% (inactive): [15]; [18]
